Screens (PubChem BioAssay)
Most compounds without a hit are left out; they make up all but 4.6% or so of the library.
Vaccinia Venus = vaccinia inhibition (Venus reporter). 330,000 tested, 0.46% active. AID 720580. Potency, µM (titrated, usually from 36.5 µM), for inactives: at the top dose activity change, negative = inhibition, most hits filed as inhibitors. Vaccinia virus Venus reporter expression, fluorescence; calls by dose curve; tested in A549 cells; further: nearly all actives have a fitted effect of over 30% in size
HCV inhibitor = HCV inhibition; Huh7.5.1 HCVcc-Cre infection, luciferase reporter, 44 h; Potency, µM (titrated, usually from 41.8 µM), without a hit: top-dose activity change, negative = inhibition, hits mostly inhibitors; 340,000 tested, 3.4% active; AID 651820; active means well fitted inhibition curve with a large enough effect; inconclusive means small, poorly fitted or top-dose-only effect, or another doubt; inactive means no such curve, though single readings can be large or run the other way
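Infectious HCVcc-Cre (~0.5 moi) was added to cells just after compound, with cells seeded 4 h earlier at 1,000 per well. Luciferase activity after 44 h culture reported infection; substrate was incubated 15 min at room temperature before reading.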
LASV entry inh = Lassa virus entry inhibition; Lassa virus pseudotype entry inhibition, cell reporter; Potency, µM (series often up to 37.9 µM), for the others: at the highest dose activity change, negative = inhibition, hits mostly inhibitors; 300,000 tested, 1.2% active; AID 540256; calls by dose curve; tested in HEK293 cells; further: nearly all actives have a fitted effect of over 50% in size
VACV mCherry inh = vaccinia inhibition (mCherry reporter) | Vaccinia virus mCherry reporter infection, fluorescence | Potency, µM (titrated, usually from 36.5 µM), for inactives: at the highest dose activity change, negative = inhibition, hits mostly inhibitors | 310,000 tested, 0.63% active | AID 720579; calls by dose curve; tested in A549 cells; further: nearly all actives have a fitted effect of over 35% in size
MARV entry inh = blocks Marburg virus binding to or entry into cells | Marburg virus pseudotyped entry inhibition, cell reporter | Potency, µM (doses to about 37.8 µM), without a hit: top-dose activity change, negative = inhibition, most hits filed as inhibitors | 300,000 tested, 1.8% active | AID 540276; calls by dose curve; tested in HEK293 cells
Numbers without * were called inactive; i = inactive; ? = inconclusive; . = not tested or not shown; ! = not active in a repeat; [ ] = dose if it differs, or a comment. On the % scale 0 is the no-effect control and ±100 the full control effect; potency means the concentration at half of the fitted maximal effect.

SMILES | Vaccinia Venus | HCV inhibitor | LASV entry inh | VACV mCherry inh | MARV entry inh
O=C(c1oc2ccccc2c1CSCc1ccccc1)N1CCN(c2ncccn2)CC1 | . | 11µM* | -17% | . | -27%
c1ccc(C[n+]2cccc3c4ccccc4ccc32)cc1 | ? | ? | 7.1µM* | ? | ?
COc1cc(N)c(NC(=O)/C=C/c2nc3cc(OC)c(OC)cc3[nH]2)cc1OC | -10% | . | . | -22% | .
CC(=O)NC1=C(N(C)C2CCS(=O)(=O)C2)C(=O)c2ccccc2C1=O (configuration not stated) | -1% | -58% | 7.1µM* | -10% | ?
CC1Cc2cc(-c3csc(NC(=O)Cc4ccccc4)n3)ccc2N1S(C)(=O)=O (configuration not stated) | ? | 0.71µM* | ? | ? | 10µM*
CCOC(=O)c1c2c(n(Cc3ccccc3)c1C)C(=O)C(=O)c1ccccc1-2 | 4.5µM* | ? | ? | ? | 5.6µM*
Cc1ccc(C)c(N2CCN(C(=S)Nc3ccc4nc(N5CCN(C)CC5)cc(C)c4c3)CC2)c1 | . | 2.5µM* | . | . | .
O=C(CSc1nnc(-c2ccccc2Br)o1)N1CCN(C(=O)c2ccco2)CC1 | ? | 6% | 2% | 13µM* | -3%
CCN1CCN(C(=O)c2sc3ncnc(NCC4CCCO4)c3c2C)CC1 (configuration not stated) | -4% | . | . | -10% | .
O=C(Cn1cc(C(F)(F)F)ccc1=O)N/N=C/c1ccccc1O | -25% | ? | . | 16µM* | .
COCCCNC(=O)N1CCN(c2nnc(C)c3c(C)n(-c4ccc(Cl)cc4)nc23)CC1 | ? | . | 15%[46.1 µM] | 8.9µM* | .
CCOC(=O)c1c(-c2ccc(-c3ccccc3)cc2)csc1NC(=O)CNCCN(C)C | ? | 5.6µM* | ? | 10µM* | ?
O=C(CCC(=O)Nc1ccc(Br)cc1)N/N=C/c1ccccc1O | ? | ? | ? | 5.6µM* | ?
COCC1CCN(C(=O)c2cc(COc3ccccc3SC)on2)C1 (configuration not stated) | -24% | -2% | -18%[46.1 µM] | -13% | 12%[46.1 µM]
O=[N+]([O-])/C=C/c1ccc2c(c1)OCO2 | . | . | 3.3µM* | . | ?
C[C@H](C[C@H](O)[C@H]1OC1(C)C)C1=C2C[C@H](O)C3[C@@]4(C)CCC(=O)C(C)(C)C4CC[C@]3(C)[C@@]2(C)CC1 (some centres not stated) | ? | ? | . | -7% | .
Cc1nn(-c2ccc(N3CCCC3)nn2)c(C)c1CCC(=O)NCc1ccc(F)cc1 | -4% | . | 23%[46.1 µM] | -9% | .
Nc1nc(=S)c2snnc2[nH]1 | -6% | . | . | 43% | .
CCOC(=O)c1cc2c(=O)n3cccc(C)c3nc2n(Cc2ccco2)c1=NC(=O)c1cccnc1 | -18% | ? | 9% | -15% | ?
C=CCn1c2ccccc2c2nnc(SCCCn3c(=O)[nH]c4ccccc43)nc21 | 10µM* | 10µM* | ? | . | ?
C[n+]1ccc(/C=C/c2c[nH]c3ccc(F)cc23)cc1 | . | 1µM* | . | . | .
O=[N+]([O-])c1cc(O)c2ncccc2c1 | 1µM* | 0.56µM* | ? | 1µM* | ?
COc1ccc(C(=O)NCCc2sc(-c3ccc(Cl)cc3)nc2C)c(OC)c1 | -3% | . | 13%[46.1 µM] | -7% | .
FC(F)Oc1ccc(NC(=S)NCc2ccccc2)cc1 | ? | 1% | 13% | -2% | ?
O=C(CSc1nnc(CNc2ccc(F)cc2)o1)N1c2ccccc2Sc2ccccc21 | . | 10µM* | ? | . | ?
SMILES | Vaccinia Venus | HCV inhibitor | LASV entry inh | VACV mCherry inh | MARV entry inh
CC1CCC(C(C)C)C(OC(=O)C[n+]2cc(-c3ccc(Cl)cc3)n3c2CCC3)C1 (configuration not stated) | -10% | -15% | . | -18% | .
OC(CN1C2=NCCN2c2ccccc21)c1ccc2c(c1)OCO2 (configuration not stated) | 11µM* | ? | ? | -26%[1.46 µM] | ?
CC(C)(C)OC(=O)N1CCC(c2nnc(SCc3ccccc3F)o2)CC1 | 1% | . | -26%[46.1 µM] | -12% | 23%[46.1 µM]
N=c1ccn(CC(=O)c2ccc(-c3ccccc3)cc2)cc1 | ? | 0.89µM* | ? | ? | ?
CCOc1ccc(CCN2C(=O)C(=O)N([C@@H](CC(C)C)CN3CCC[C@H]3CN3C(=O)C(=O)NC[C@@H]3Cc3ccccc3)C[C@@H]2Cc2ccccc2)cc1 | -29% | . | . | ? | .
N#Cc1ccc(CN2CCN(C(=O)c3ccc(S(=O)(=O)N4CCCCCC4)cc3)CC2)cc1 | . | 7.9µM* | . | . | .
CC(=O)N(Cc1ccc(F)cc1)C1=C(NCCc2ccccc2)C(=O)c2ccccc2C1=O | 3.2µM* | 10µM* | 7.1µM* | 2.8µM* | ?
CC[C@@H](C(=O)[C@@H](C)[C@@H](O)[C@H](C)[C@@H]1O[C@@H]([C@@H](CC)C(=O)O)CC[C@@H]1C)[C@H]1O[C@]2(C=C[C@@H](O)[C@]3(CC[C@@](C)([C@H]4CC[C@](O)(CC)[C@H](C)O4)O3)O2)[C@H](C)C[C@@H]1C | 11µM* | 0.35µM* | . | 2.5µM* | .
COc1ccc(N(C)S(=O)(=O)c2cccc(C(=O)Nc3nc4ccccc4[nH]3)c2)cc1 | ? | ? | ? | -25% | ?
C=CCN1C(=O)C(Cc2ccc(OCC)cc2)S/C1=N\N=C\c1cccs1 (configuration not stated) | 1% | ? | 11µM* | . | -27%
O=C(NCc1ccccc1)C1CCN(S(=O)(=O)c2cc([N+](=O)[O-])ccc2Cl)CC1 | -9% | -9% | -17% | -23% | 10%
COCc1cc(C)nc2sc(C(=O)Nc3ccccc3O)c(N)c12 | -17% | . | 2%[46.1 µM] | -23% | ?
COc1ccc(C(=O)/C=C/c2ccc(OC)c(Cn3nnc4ccccc43)c2)cc1 | ? | -25% | ? | 13µM* | ?
COc1ccc(S(=O)(=O)NCCc2csc(-c3cccc(F)c3)n2)cc1OC | -11% | . | 12%[46.1 µM] | -21% | .
COc1ccc(OC)c(-c2cc(C(=O)Nc3c(C)nn(Cc4ccccc4C)c3C)no2)c1 | . | 3.2µM* | ? | . | ?
CCOC(=O)c1c(C)oc2c1c(C=NCc1ccccn1)c(O)c1ccccc12 | -10% | 4.5µM* | 14µM* | -4% | ?
COCCN=c1scc(-c2cccs2)n1/N=C/c1ccc(O)c(O)c1O | ? | ? | . | 11µM* | .
Nc1[nH]c(=S)nc2nnsc12 | -12% | . | . | -20% | .
COc1cc2[nH]c(=O)n(CCCC(=O)N3CC=C(c4ccccc4)CC3)c(=O)c2cc1OC | -5% | -16% | ? | -17% | ?
O=C1C(Cl)=C(NCCc2ccccc2)C(=O)c2ccccc21 | 25% | ? | ? | -23% | ?
COc1cc2c3c(c1)C(C)=CC(C)(C)N3C(=O)C2=O | 0% | -10% | 3% | -22% | ?
Cc1cccc(-n2c(C)nc3c(cnn3-c3ccc(F)cc3)c2=O)c1 | ? | 6.3µM* | -6% | ? | ?
Nc1c(-c2ccccc2)c(CSc2nc3ccccc3[nH]2)nn1-c1ccc(Cl)cc1 | ? | 11µM* | ? | -23% | ?
CCOC(=O)N1CCC(Nc2ncnc3c2cnn3-c2ccc(C)cc2C)CC1 | ? | 7.1µM* | . | ? | .
